This note sets out measurements from the OligoGym collection.
Note: reference of the scale not given here.

One experiment concerns the target ATP6V0A4. As to the kind of experiment: pooled miR-30 sensor sort-seq; sequence = guide strand. Particulars: shRNA.
With TCTTTGAACTGAACCAATCCGA, the sensor-assay potency score (higher = more potent) was 0.235.

TTCTGCACCTTGATGAGCCAGG yielded a sensor-assay potency score (higher = more potent) of -0.64.

The sequence ATAGGCATCAACAATATTCTGG gave a sensor-assay potency score (higher = more potent) of -0.65.

TTCTAGAACAGTCTCCAGGGTA: the sensor-assay potency score (higher = more potent) was -0.117.

For the sequence TTGTTCTGGAACTCAACCCAGT, the sensor-assay potency score (higher = more potent) is -0.422.

As to TTTTTCTAGAACAGTCTCCAGG, the sensor-assay potency score (higher = more potent) was -0.591.

TAGTTAAACAGAAACATGTTGA showed a sensor-assay potency score (higher = more potent) of -0.563.

Consider ATCTTCTTGATTTTCTGCCTGA, for which the sensor-assay potency score (higher = more potent) is -0.439.

On to TTTCGTCACAGGATCCTCCAGA, for which the sensor-assay potency score (higher = more potent) came out at 0.303.

On to TTCCTGTAACTCTCCTTCCAGT, for which the sensor-assay potency score (higher = more potent) is -0.817.

The target of another experiment is ATP7B. The experiment is described as above. Conditions: shRNA.
TTCAGGAGCAGAGACCACTTGT gave a sensor-assay potency score (higher = more potent) of -0.382.

Take TGTCCTGCTCAGCTTGTGGTGA: the sensor-assay potency score (higher = more potent) was -0.618.

The sequence TTTCATCTCGTGGTCTGTCATA had a sensor-assay potency score (higher = more potent) of -1.47.

Regarding TCTCGTGGTCTGTCATAGCGTC, the sensor-assay potency score (higher = more potent) was -0.487.

In turn, TAGCTCTGGCTGTCTTCCGGTT returned a sensor-assay potency score (higher = more potent) of -1.3.

Turning to TGACTCGCCTCTCACCTTCTAC, the sensor-assay potency score (higher = more potent) is -1.09.

As to TAGAGTCCAAGACAAAGCCCAT, the sensor-assay potency score (higher = more potent) is -1.12.

The sequence TAGCACTTGAGCTGCAGGGATG displayed a sensor-assay potency score (higher = more potent) of -1.64.

As for TTATCTTGTGCGCCATCTCCAG, the sensor-assay potency score (higher = more potent) was -0.947.

With AACATCACAGTCTTTATCTTGT, the sensor-assay potency score (higher = more potent) is -0.258.

As to AATGCTAGCCACCACATCCAGC, the sensor-assay potency score (higher = more potent) is -0.992.

TTTTTGGTCCTGATGAAACTGT: the sensor-assay potency score (higher = more potent) is -0.518.

TATAGCACTTGAGCTGCAGGGA: the sensor-assay potency score (higher = more potent) is -0.435.

TTTGTTGATGCCAACCTGGGTG gave a sensor-assay potency score (higher = more potent) of -0.00244.

As to TGTCTGTCCTTTCATCTCGTGG, the sensor-assay potency score (higher = more potent) was -1.22.

As to TTGTCAAACATCACAGTCTTTA, the sensor-assay potency score (higher = more potent) was -0.992.

TTCCTCTTTACAGTATTTGGTG came in with a sensor-assay potency score (higher = more potent) of -0.123.

Turning to TTGGGGTTCTTTGACATCTGAG, the sensor-assay potency score (higher = more potent) is -0.597.

In the case of AAACATCACAGTCTTTATCTTG, the sensor-assay potency score (higher = more potent) is -0.586.

Turning to ATAGCGTCACTGACATCGCTAG, the sensor-assay potency score (higher = more potent) was -0.788.

Sequence TTGACATCTGAGCCTCTTCCAC yielded a sensor-assay potency score (higher = more potent) of -1.39.

TGACTGGACATATCCAGGGAGC returned a sensor-assay potency score (higher = more potent) of -1.47.

As for TCATCGTCTGCTGCAGCGCTGT, the sensor-assay potency score (higher = more potent) was -1.45.

The sequence TATCTTGTGCGCCATCTCCAGG showed a sensor-assay potency score (higher = more potent) of -1.02.

A further experiment addresses ATP8A2. Described as above. Particulars: shRNA.
The sequence TTGTCTCCTGTCAACACCCATA registered a sensor-assay potency score (higher = more potent) of -1.33.

With TTTGTCTCCTGTCAACACCCAT, the sensor-assay potency score (higher = more potent) was -1.17.

The sequence TCAATGTTCTTCAACAGCCTGG showed a sensor-assay potency score (higher = more potent) of -0.00859.

Sequence TTGTGTTGAAGCCTTCGCCATT came in with a sensor-assay potency score (higher = more potent) of -1.44.

TAATACATATCTGTGTCCCAGT had a sensor-assay potency score (higher = more potent) of -0.374.

Turning to TTGATCTCTTGAGAGGCGCTTT, the sensor-assay potency score (higher = more potent) was -0.359.
